# Data from PubChem BioAssay AID602250 (The Scripps Research Institute Molecular Screening Center, 2012).
# In all, about 360,000 compounds went through this assay and about 2,200 (0.61%) were called active. For the sample, actives were picked, then their nearest neighbours and some compounds at random. Values without a mark were called inactive.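 How the source made its calls: active means inhibition above a per-plate cutoff, the plate's mean sample inhibition plus 3 SD (cut at about 24% in these data); inactive means the rest.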
# Test: calcium signal blockers in parental CHO-K1 cells – cell-based, Fluo-8 calcium fluorescence, full deck, 1536-well, counter-screen for M1 antagonist project, primary screen (AID 602250);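 further: 0% = DMSO plus EC80 ATP and 100% = DMSO alone without ATP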
# Conditions: ATP-induced calcium, Fluo-8 fluorescence, at 3 µM, hits give high values
row,SMILES,inhibition
1,CCOC(=O)c1c(N=CN(C)C)c(C#N)c2n1CCCC2,-8.04%
2,COc1ccc(CCNC(=O)Cc2ccc(C)cc2)cc1OC,8.59%
3,O=C(Nc1ccc(-n2cccn2)cc1)C1CCN(Cc2ccsc2)CC1,9.41%
4,CCc1nnc(NC(=O)CSc2nc(SC)ns2)s1,-15.7%
5,CC(=O)c1cccc(S(=O)(=O)N2CCC(n3nnc4cc(F)ccc43)CC2)c1,-5.37%
6,COc1cc(C(=O)NCc2cc3cc(Cl)ccc3n2C)cc(OC)c1OC,-7.3%
7,O=C(Cc1ccc([N+](=O)[O-])cc1)Nc1ccc(C(=O)N2CCOCC2)cc1,-11.3%
8,CN(c1ccccc1)S(=O)(=O)c1ccc(Cl)c(C(=O)OCC(N)=O)c1,4.64%
9,O=C1OC(c2ccc(Cl)cc2)=N/C1=C\c1cccnc1,32.7% (active)
10,COc1cc(C(=O)NCCOC(=O)c2cccc(N(C)C)c2)cc(OC)c1OC,-4.91%
11,Nc1nonc1-c1nc2ccccc2n1Cc1ccc(F)cc1,24.1% (active)
12,CCSc1nsc(NC(=O)Nc2cccc(C(C)=O)c2)n1,30.8% (active)
13,O=C(Nc1ccc(Cl)cc1)c1csc([C@@H]2O[C@H](CO)[C@H](O)[C@H](O)[C@H]2O)n1,-8.36%
14,O=C1C(C=NCC2CCCO2)=C(O)c2ccccc21 (stereo not drawn),-5.68%
15,CCNC(=S)NNC(=O)C1CCN(Cc2ccccc2)CC1,-12.2%
16,O=C(CCn1nnnc1CN1CCOCC1)N1CCC(c2ccccc2Cl)C1 (stereo not drawn),-9.8%
17,NS(=O)(=O)c1ccc(NC(=O)COC(=O)CCc2c[nH]c3ccccc23)cc1,0.38%
18,CC(=O)c1c(C)[nH]c(C(=O)COC(=O)c2cccc(S(=O)(=O)N(C)c3ccccc3)c2)c1C,43.1% (active)
19,CC(=O)Nc1ccc(N2C(=O)CC(Sc3nccc(C)n3)C2=O)cc1 (stereo not drawn),23.8% (active)
20,O=C(NC1(C(F)(F)F)N=C2SCCN2C1=O)c1ccco1 (stereo not drawn),23.7% (active)
21,CCCC1(C(=O)OCC)NC(c2ccc(N(C)C)cc2)C2C(=O)N(c3ccc4c(c3)OCCO4)C(=O)C21 (stereo not drawn),-5.19%
22,Cc1ccccc1N1CCN(C2CCCN(C(=O)c3cn4c(C)cccc4n3)C2)CC1 (stereo not drawn),-0.61%

row,SMILES,inhibition
1,COc1ccc(Cl)cc1NC(=O)CN(C)C(=O)c1cn(-c2ccccc2)nc1-c1cccs1,-12.4%
2,Cc1nn(Cc2ccc(F)cc2)c(C)c1NC(=O)c1noc2c1CCc1ccccc1-2,24.5% (active)
3,O=C(NCCCc1ccccc1)c1cc(COc2c(F)cccc2F)on1,-16.9%
4,CCC(=O)N1CCc2cc(S(=O)(=O)CCC(=O)N3CCN(c4ccccc4F)CC3)ccc21,-5.31%
5,O=C(Nc1nnc(C2CC2)s1)c1ccccn1,-5.35%
6,COc1ccc(Cl)cc1NC(=O)CN(C)C(=O)CCCc1c[nH]c2ccccc12,2.49%
7,Cc1ccc(C)c(NC(=O)C2Cc3ccccc3CN2C(=O)OCc2ccccc2)c1 (stereo not drawn),-8.92%
8,Cc1cc(=O)oc2c(C)c(OCC(=O)NCCN3CCOCC3)ccc12,-7.03%
9,Cc1oc2c(F)c(F)c(F)c(F)c2c1S(=O)(=O)Nc1cccc(C(F)(F)F)c1,27.9% (active)
10,O=C(Nc1ccccc1)c1ccc2nsnc2c1,29.9% (active)
11,COc1ccc(-c2nn(-c3ccccc3)cc2C(=O)Nc2nccs2)cc1OC,33.9% (active)
12,CCCC(=O)N1CCC1(C)C(=O)Nc1ccc(-n2cncn2)cc1 (stereo not drawn),-6.21%
13,CCCc1ccc(-c2c(C)sc(NC(=O)c3ccnn3C)c2C#N)cc1,29.1% (active)
14,NC1=NC2(CCCCC2)N(c2ccc(F)cc2F)C(N)=N1,13.8%
15,COc1ccc(C)c(Cn2c(-c3nonc3N)nc3ccccc32)c1,-35.1%
16,COc1ccc(OC)c(S(=O)(=O)N2CCCC(C(=O)NCCc3ccccc3)C2)c1 (stereo not drawn),-10.1%
17,Cc1ccc(C(=O)N/C(=C\c2ccco2)C(=O)NC2CCS(=O)(=O)C2)cc1 (stereo not drawn),-6.64%
18,O=S(=O)(Nc1ccccc1)c1ccc(NS(=O)(=O)c2cccs2)cc1,-3.36%
19,COc1ccc2cc(C(=O)NCC3CCCO3)[nH]c2c1 (stereo not drawn),-13.7%
20,CCOC(=O)c1cc2occc2n1CC(=O)NC1CCC(C)CC1 (stereo not drawn),-7.77%
21,C=CCNC(=S)N1CCN(CCN=Cc2c(C)[nH]n(-c3ccc([N+](=O)[O-])cc3)c2=O)CC1,13.7%
22,CCc1cc(C(c2ccccc2OC)N2CCOCC2)c(NC(=O)c2ccccc2)s1 (stereo not drawn),24.8% (active)

row,SMILES,inhibition
1,CN(CCO)Cc1csc2ccc(Br)cc12,-7.65%
2,CC(=O)Nc1ccc(S(=O)(=O)N2CCN(C(=O)c3ccccc3F)CC2)cc1,0.99%
3,CCC(C)CN1CCC(CO)(Cc2ccccc2Cl)CC1 (stereo not drawn),-1.43%
4,O=S(=O)(Nc1ccccc1Br)c1cccs1,-11%
5,Cc1ccc(S(=O)(=O)N2CCC(=O)N([C@H](COCc3ccccc3)C(C)C)CC2)cc1,41.5% (active)
6,COc1cc(OC)nc(N/N=C(\c2ccccc2)c2ccncc2)n1,-9.28%
7,COc1cc(C(=S)NCc2ccccc2)cc(Br)c1O,-5.75%
8,COc1ccc(C)cc1NC(=O)CN1c2cccc3cccc(c23)S1(=O)=O,-7.85%
9,CC(NC(=S)Nc1ccccc1)C1COc2ccccc2O1 (stereo not drawn),4.65%
10,COc1ccccc1CNC(=O)c1cc(-c2cc(Cl)ccc2C)n[nH]1,-17.7%
11,CC(C)(C)C(=O)Nc1ccc(C(=O)N/N=C/c2ccccc2OC(=O)c2ccc(Cl)cc2Cl)cc1,13.2%
12,CC(=O)c1cccc(OCc2cc(C(=O)NC(C)Cc3cccnc3)no2)c1 (stereo not drawn),-0.09%
13,Cc1ccc(SCCN2C(=O)NC(C)(C)C2=O)cc1,-11.7%
14,COCC(C)NC(=O)c1ccc(-n2nc(C(F)(F)F)cc2-c2cccs2)cc1 (stereo not drawn),-4.35%
15,Cc1ccc(S(=O)(=O)N(Cc2ccc(Cl)cc2)c2ccccc2C(=O)NCc2cccnc2)cc1,22.6%
16,O=C1NC[C@@H](Cc2ccc(O)cc2)N(CCc2cccc(F)c2)C1=O,-5%
17,CCC(=O)N1c2ccc(S(=O)(=O)CCC(=O)N3CCN(c4ccccc4)CC3)cc2CC1C (stereo not drawn),24.5% (active)
18,Cc1cc(OCC(=O)Nc2c(C)n(C)n(-c3ccccc3)c2=O)ccc1[N+](=O)[O-],-14.3%
19,CC(NC(=S)Nc1ccc(S(N)(=O)=O)cc1)c1ccc2c(c1)OCO2 (stereo not drawn),9.71%
20,N#Cc1c(N)sc2c1CCN(C(=O)OCc1ccccc1)C2,-19.6%
21,CC(C)OCCCNC(=O)c1ccc(C2SCC(=O)N2Cc2ccco2)cc1 (stereo not drawn),-4.67%
22,N#Cc1c(NCCO)ccc([N+](=O)[O-])c1NCCO,-7.72%

row,SMILES,inhibition
1,CCCOCC(O)CC(CC)C(=O)NNC(=S)Nc1ccccc1 (stereo not drawn),1.16%
2,O=S(=O)(Nc1ccc2nc(-c3ccco3)[nH]c2c1)c1ccccc1,-1.24%
3,O=C1NC(Cc2ccccc2)c2nc3ccc(Br)cc3c(=O)n2-c2cc3ccccc3cc21 (stereo not drawn),12.3%
4,O=c1[nH]cccc1-c1nc2ccccc2n1Cc1ccc(Cl)cc1,6.91%
5,CC1(C)CC(=O)C2=C(C1)N=C1SCCC(=O)N1C2c1ccc(C(F)(F)F)cc1 (stereo not drawn),-16.7%
6,Cc1ccc(C2=C/C(=C\c3cccnc3)C(=O)O2)cc1,6.03%
7,O=c1cc(CN2CCN(S(=O)(=O)/C=C/c3ccccc3)CC2)c2ccc(O)cc2o1,6.97%
8,Cc1cccc2cc3c(N)c(C(=O)N4CCCc5ccccc54)sc3nc12,13.5%
9,O=C1c2ccccc2C(=O)N1CC1c2ccccc2CCN1S(=O)(=O)c1ccccc1 (stereo not drawn),-4.18%
10,Cc1ccc(S(=O)(=O)N2CCC(=O)N([C@H](COCc3ccccc3)Cc3ccccc3)CC2)cc1,-5.28%
11,CCOC(=O)C1=CCC(c2ccc(F)cc2)N(S(=O)(=O)c2ccc(C)cc2)C1 (stereo not drawn),31.3% (active)
12,O=C(NCC(=O)N1CCC2(CC1)NCCc1[nH]cnc12)c1ccc(Br)cc1,-11.4%
13,Cc1ccc(N(CCC(=O)O)S(=O)(=O)c2cccc(C(F)(F)F)c2)cc1,3.61%
14,CCCCCCN1C[C@@H](O)[C@H](n2cc(COC(=O)c3ccccc3)nn2)C[C@@H]1c1ccc(Cl)cc1,0.85%
15,Cc1scc(C(=O)NNC(=S)NCc2ccccc2)c1C,-15.3%
16,O=C(NCc1ccccc1)[C@@H]1CSC2c3ccccc3C(=O)N21 (stereo partly drawn),-4.7%
17,COC(=O)c1ccc(CN2CCCC(C(=O)Nc3cccc(-n4cnnn4)c3)C2)cc1 (stereo not drawn),0.04%
18,COCc1[nH][nH]c(=O)c1C=Nc1ccc(F)cc1F,3.8%
19,O=C(CC(O)(C(F)(F)F)C(F)(F)F)Nc1ccc(Cl)c(Cl)c1,42.9% (active)
20,COc1ccc(O)c(C=Nc2cc(C)on2)c1,-9.65%
21,O=c1[nH]c(CSc2ccccc2)nc2c1oc1ccccc12,-8.98%
22,CC1(C)C2CCC13CS(=O)(=O)NC3C2 (stereo not drawn),-9.03%
